Our source for the inhibition values is ChEMBL document CHEMBL1961873, “Compounds: GSK PKIS; Assays: Nanosyn kinase panel” (2012).

What is called inhibition is the relative decrease from the control value, in per cent.

In test [1] the target is SRSF protein kinase 1 (Homo sapiens) (UniProt Q96SB4). The conditions noted are these: at 0.1 µM.
For test [2] the target is unchanged. The conditions noted are these: at 1 µM.
Test [3] addresses Phosphatidylinositol 4,5-bisphosphate 3-kinase catalytic subunit alpha isoform (Homo sapiens) (UniProt P42336). The conditions noted are these: at 0.1 µM.
Test [4] has the same target. The conditions noted are these: at 1 µM.
In test [5] the target is T1, Phosphatidylinositol 4,5-bisphosphate 3-kinase catalytic subunit delta isoform (Homo sapiens) (UniProt O00329).
T1 sequence (whole entry): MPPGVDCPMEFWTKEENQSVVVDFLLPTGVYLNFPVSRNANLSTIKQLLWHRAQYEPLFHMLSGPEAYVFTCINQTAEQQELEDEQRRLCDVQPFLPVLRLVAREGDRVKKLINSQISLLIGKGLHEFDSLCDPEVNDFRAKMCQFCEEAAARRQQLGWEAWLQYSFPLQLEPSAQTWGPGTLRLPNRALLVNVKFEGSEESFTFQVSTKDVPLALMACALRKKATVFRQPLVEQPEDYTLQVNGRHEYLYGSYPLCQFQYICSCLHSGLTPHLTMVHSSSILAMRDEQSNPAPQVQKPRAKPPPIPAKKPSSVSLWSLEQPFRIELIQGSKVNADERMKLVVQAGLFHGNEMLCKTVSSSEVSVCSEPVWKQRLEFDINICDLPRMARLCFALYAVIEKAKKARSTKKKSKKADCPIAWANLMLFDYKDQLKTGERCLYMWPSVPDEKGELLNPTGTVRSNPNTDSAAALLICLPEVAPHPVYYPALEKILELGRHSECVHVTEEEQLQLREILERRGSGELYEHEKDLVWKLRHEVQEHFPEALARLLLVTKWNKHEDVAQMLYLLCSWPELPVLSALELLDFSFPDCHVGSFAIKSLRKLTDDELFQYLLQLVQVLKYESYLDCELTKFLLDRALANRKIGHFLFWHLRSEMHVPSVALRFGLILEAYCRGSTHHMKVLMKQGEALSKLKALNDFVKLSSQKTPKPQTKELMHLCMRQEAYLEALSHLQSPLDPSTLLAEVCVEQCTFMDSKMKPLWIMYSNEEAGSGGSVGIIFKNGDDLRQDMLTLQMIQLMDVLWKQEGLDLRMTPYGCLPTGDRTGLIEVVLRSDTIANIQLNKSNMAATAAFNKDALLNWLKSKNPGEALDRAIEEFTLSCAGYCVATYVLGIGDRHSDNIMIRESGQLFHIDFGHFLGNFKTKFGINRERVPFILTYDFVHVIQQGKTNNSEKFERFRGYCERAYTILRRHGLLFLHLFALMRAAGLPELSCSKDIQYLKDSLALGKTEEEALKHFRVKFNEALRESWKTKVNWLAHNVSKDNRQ
The conditions noted are these: at 0.1 µM.

The target in test [6] is T1, Phosphatidylinositol 4,5-bisphosphate 3-kinase catalytic subunit delta isoform (Homo sapiens). The following applies: at 1 µM.
Test [7] addresses Phosphatidylinositol 4-kinase beta (Homo sapiens) (UniProt Q9UBF8). The following applies: at 0.1 µM.
For test [8] the target is unchanged. The following applies: at 1 µM.
Test [9] concerns the target Sphingosine kinase 1 (Homo sapiens) (UniProt Q9NYA1). The following applies: at 0.1 µM.
Test [10] shares this target. The following applies: at 1 µM.
For test [11], the target named is T2, Sphingosine kinase 2 (Homo sapiens) (UniProt Q9NRA0).
T2 sequence (whole entry): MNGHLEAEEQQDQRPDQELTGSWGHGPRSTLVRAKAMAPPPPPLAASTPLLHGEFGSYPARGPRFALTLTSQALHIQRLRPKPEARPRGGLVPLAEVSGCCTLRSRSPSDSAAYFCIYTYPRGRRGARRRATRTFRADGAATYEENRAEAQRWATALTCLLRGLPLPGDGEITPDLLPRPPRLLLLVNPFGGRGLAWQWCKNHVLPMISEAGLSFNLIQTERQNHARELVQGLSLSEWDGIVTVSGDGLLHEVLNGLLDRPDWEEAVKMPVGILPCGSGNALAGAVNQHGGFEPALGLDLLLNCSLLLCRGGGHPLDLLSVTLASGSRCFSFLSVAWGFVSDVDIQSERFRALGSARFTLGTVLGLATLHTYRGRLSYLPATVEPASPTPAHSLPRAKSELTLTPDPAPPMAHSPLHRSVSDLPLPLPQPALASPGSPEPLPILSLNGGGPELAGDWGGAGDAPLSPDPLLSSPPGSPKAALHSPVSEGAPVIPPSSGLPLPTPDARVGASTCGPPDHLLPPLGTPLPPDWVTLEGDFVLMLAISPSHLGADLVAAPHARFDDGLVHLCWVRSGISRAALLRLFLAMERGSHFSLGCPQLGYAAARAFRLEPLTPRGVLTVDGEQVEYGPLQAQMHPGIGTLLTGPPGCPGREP
The conditions noted are these: at 0.1 µM.

Test [12] has as its target T2, Sphingosine kinase 2 (Homo sapiens). The conditions noted are these: at 1 µM.
Test [13] addresses Casein kinase II subunit alpha (Homo sapiens) (UniProt P68400). The conditions noted are these: at 0.1 µM.
For test [14] the target is unchanged. The conditions noted are these: at 1 µM.
Test [15] has as its target T3, Inhibitor of nuclear factor kappa-B kinase subunit alpha (Homo sapiens) (UniProt O15111).
T3 sequence (whole entry): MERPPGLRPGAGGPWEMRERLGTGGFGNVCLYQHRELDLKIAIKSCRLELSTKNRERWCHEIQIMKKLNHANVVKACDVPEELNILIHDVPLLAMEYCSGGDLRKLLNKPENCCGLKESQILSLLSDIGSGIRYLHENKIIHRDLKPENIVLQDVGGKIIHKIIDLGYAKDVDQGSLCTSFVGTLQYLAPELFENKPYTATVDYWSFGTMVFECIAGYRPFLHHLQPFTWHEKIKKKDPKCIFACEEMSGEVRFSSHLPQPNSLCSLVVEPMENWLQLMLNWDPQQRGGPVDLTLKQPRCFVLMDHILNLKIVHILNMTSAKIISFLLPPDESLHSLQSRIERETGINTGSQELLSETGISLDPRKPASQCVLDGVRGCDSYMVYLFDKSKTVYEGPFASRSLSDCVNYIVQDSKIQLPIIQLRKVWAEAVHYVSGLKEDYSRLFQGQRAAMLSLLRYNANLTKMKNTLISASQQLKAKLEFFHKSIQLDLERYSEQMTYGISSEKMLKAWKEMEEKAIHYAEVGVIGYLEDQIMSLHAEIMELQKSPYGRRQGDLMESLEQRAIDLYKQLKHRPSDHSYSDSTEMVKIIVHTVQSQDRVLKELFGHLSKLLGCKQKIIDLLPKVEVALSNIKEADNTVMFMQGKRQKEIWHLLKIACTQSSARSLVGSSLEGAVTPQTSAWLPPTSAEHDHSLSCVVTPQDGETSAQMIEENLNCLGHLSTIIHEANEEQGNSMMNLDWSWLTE
The following applies: at 0.1 µM.

Test [16] addresses T3, Inhibitor of nuclear factor kappa-B kinase subunit alpha (Homo sapiens). The conditions noted are these: at 1 µM.
The target in test [17] is T4, Inhibitor of nuclear factor kappa-B kinase subunit beta (Homo sapiens) (UniProt O14920).
T4 sequence (whole entry): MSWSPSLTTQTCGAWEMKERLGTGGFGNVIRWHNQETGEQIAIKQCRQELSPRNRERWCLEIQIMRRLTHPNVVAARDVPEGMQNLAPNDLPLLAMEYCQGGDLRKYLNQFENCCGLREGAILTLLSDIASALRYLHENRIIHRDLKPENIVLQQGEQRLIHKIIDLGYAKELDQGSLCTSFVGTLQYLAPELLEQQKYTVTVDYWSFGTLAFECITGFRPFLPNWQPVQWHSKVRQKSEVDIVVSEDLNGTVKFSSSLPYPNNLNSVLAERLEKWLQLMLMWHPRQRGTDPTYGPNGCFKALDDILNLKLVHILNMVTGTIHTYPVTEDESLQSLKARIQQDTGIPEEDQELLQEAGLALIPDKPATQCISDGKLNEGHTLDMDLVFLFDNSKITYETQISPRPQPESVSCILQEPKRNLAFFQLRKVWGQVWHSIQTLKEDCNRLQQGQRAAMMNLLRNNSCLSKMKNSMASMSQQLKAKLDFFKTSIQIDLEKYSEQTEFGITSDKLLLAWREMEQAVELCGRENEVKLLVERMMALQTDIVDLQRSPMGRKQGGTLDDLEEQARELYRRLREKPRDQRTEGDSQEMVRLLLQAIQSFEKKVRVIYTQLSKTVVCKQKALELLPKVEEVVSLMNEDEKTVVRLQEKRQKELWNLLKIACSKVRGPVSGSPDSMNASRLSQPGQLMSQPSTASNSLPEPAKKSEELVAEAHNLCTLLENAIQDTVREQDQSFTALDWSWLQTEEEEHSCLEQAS
The conditions noted are these: at 0.1 µM.

Test [18] deals with T4, Inhibitor of nuclear factor kappa-B kinase subunit beta (Homo sapiens). The conditions noted are these: at 1 µM.
Test [19] has as its target T5, Inhibitor of nuclear factor kappa-B kinase subunit epsilon (Homo sapiens) (UniProt Q14164).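 Note: mean inhibition of IKKε reported, from the GSK PKIS dataset.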
T5 sequence (whole entry): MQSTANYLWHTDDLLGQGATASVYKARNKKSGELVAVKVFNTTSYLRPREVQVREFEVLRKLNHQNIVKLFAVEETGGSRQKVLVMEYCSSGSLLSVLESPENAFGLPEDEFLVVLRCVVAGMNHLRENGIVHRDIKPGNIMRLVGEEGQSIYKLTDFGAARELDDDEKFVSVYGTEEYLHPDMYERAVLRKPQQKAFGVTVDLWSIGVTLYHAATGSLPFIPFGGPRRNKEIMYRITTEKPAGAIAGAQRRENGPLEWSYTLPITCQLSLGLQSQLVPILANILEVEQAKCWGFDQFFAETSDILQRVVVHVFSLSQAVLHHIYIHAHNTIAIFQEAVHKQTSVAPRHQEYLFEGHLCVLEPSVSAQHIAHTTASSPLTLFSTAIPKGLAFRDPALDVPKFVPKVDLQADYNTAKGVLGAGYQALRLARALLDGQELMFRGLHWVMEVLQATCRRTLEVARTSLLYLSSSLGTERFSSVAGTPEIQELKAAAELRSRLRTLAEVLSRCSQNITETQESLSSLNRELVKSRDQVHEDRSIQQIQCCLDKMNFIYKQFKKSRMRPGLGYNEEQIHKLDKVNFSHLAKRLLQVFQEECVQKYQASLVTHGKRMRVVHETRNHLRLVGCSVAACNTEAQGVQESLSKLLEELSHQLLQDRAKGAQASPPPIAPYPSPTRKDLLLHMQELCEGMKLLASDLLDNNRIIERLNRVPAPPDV
The conditions noted are these: at 0.1 µM.

Sphingosine kinase 1 (Homo sapiens), sequence (Q9NYA1 whole entry): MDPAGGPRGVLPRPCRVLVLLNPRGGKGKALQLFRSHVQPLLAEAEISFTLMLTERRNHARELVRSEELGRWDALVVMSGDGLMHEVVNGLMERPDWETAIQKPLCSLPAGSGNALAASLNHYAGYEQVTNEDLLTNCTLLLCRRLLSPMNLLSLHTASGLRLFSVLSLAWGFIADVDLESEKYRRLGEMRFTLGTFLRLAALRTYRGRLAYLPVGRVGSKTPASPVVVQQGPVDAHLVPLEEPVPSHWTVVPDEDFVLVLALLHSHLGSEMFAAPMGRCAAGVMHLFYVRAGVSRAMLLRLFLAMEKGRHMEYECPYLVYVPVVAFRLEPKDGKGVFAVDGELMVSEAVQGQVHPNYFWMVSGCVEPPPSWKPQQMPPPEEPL
Casein kinase II subunit alpha (Homo sapiens), sequence (P68400 whole entry, looked up): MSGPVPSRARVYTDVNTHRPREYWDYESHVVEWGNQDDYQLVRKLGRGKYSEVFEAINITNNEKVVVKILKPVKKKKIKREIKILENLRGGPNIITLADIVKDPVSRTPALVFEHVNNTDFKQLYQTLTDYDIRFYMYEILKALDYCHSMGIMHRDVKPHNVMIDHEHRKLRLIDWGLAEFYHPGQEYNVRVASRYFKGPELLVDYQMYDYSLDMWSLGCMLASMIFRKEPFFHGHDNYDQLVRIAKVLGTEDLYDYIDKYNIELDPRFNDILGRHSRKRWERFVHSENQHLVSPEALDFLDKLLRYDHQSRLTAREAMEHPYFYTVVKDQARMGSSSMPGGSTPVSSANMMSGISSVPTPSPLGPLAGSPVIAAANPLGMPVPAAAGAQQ
Phosphatidylinositol 4,5-bisphosphate 3-kinase catalytic subunit alpha isoform (Homo sapiens), sequence (P42336 whole entry, canonical isoform): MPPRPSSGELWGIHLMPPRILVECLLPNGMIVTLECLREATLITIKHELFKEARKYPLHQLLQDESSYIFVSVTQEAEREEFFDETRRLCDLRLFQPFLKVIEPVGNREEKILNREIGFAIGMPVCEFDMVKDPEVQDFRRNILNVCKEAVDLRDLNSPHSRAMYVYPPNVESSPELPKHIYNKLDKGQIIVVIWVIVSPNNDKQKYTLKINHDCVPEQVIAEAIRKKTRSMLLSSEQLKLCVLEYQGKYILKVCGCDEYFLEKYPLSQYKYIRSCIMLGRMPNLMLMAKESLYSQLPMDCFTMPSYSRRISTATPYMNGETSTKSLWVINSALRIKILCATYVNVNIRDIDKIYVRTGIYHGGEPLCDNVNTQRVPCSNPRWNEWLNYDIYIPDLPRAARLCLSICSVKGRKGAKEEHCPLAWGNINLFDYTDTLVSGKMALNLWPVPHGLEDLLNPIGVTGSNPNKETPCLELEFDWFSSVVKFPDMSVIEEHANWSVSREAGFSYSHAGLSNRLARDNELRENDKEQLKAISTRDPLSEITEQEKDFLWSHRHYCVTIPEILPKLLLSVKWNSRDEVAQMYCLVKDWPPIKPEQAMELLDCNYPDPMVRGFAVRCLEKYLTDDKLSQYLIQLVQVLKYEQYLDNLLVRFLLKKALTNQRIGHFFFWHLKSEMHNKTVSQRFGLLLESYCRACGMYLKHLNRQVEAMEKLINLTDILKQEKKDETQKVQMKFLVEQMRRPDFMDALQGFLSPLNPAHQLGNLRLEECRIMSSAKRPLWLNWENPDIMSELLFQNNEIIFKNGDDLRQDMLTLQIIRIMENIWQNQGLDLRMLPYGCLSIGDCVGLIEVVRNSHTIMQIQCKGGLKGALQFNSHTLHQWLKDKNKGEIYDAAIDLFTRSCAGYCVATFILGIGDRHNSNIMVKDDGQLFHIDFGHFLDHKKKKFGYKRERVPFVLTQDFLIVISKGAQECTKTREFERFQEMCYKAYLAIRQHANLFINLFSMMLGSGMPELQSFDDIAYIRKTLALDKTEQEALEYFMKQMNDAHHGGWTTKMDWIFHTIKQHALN
Phosphatidylinositol 4-kinase beta (Homo sapiens), sequence (Q9UBF8 2-816 limits assumed): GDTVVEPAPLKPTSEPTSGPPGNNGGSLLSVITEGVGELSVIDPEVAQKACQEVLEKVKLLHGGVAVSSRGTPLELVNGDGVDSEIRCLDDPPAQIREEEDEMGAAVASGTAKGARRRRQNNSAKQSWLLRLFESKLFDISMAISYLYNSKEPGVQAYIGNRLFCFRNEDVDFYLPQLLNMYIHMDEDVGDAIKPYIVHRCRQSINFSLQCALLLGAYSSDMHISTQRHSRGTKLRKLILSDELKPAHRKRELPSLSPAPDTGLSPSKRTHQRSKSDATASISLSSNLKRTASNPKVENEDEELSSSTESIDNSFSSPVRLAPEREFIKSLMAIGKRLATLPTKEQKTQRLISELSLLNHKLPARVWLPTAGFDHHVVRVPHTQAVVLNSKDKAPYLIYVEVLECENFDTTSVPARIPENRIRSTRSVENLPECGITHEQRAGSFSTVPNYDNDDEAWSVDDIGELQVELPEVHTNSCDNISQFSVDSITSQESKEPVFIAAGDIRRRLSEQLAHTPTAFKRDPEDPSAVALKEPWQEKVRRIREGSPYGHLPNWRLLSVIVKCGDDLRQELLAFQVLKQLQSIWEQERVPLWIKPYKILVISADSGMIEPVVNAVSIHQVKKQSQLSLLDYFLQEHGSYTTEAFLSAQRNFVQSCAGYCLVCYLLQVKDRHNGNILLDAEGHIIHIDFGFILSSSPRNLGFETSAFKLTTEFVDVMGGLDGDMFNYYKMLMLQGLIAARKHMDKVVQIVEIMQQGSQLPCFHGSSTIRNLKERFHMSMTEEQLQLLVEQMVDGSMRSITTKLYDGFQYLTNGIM
SRSF protein kinase 1 (Homo sapiens), sequence (Q96SB4 whole entry): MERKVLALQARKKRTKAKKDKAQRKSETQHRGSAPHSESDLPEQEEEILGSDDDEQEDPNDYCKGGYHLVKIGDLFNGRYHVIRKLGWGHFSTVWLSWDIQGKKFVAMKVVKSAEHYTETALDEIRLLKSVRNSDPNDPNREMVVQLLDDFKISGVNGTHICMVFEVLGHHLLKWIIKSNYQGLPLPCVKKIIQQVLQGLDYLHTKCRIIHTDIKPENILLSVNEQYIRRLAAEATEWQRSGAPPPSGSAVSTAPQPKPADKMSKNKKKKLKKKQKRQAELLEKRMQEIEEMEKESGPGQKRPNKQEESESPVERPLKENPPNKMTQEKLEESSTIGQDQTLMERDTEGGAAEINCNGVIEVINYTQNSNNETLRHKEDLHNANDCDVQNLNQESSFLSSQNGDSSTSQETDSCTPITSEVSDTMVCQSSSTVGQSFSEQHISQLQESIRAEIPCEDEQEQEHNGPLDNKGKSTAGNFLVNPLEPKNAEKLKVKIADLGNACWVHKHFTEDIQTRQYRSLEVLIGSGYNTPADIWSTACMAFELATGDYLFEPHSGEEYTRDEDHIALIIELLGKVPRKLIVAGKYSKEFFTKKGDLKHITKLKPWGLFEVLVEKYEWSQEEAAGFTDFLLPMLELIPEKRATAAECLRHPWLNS

With `NC(=O)c1ccc(Oc2nccc(-c3c(-c4ccc(F)cc4)ncn3C3CCNCC3)n2)cc1`, the inhibition in test [1] is -2.65%; in test [2], -1.89%; in test [3] it was 6.13%; in test [4], 8.85%; in [5] it was 0.53%; in test [6], 5.87%. Besides, the inhibition turned out to be 2.26% in test [7]; 2.71% in [8]; 2.48% in test [9]; 2.16% in [10]; 0.71% in [11]; 0.08% in test [12]. In addition, the inhibition was 2.95% in test [13]; 2.91% in [14]; 5.54% in test [15]; 7.33% in test [16]; 7.24% in test [17]; 6.83% in test [18]. Also, the inhibition in test [19] is 8.54%.
For `Fc1ccc(-c2ncn(C3CCNCC3)c2-c2ccnc(Oc3ccc(Oc4ccccc4)cc3)n2)cc1`, the inhibition was -3.18% in [1]; -2.43% in test [2]; 3.74% in test [3]; 2.92% in [4]; -0.16% in test [5]; 2.82% in test [6]. Moreover, the inhibition is -2.22% in test [7]; 5.8% in [8]; 1.17% in test [9]; -0.85% in test [10]; -0.41% in test [11]; -0.56% in [12]. Also, the inhibition was found to be 4.31% in [13]; 4.14% in test [14]; 4.44% in test [15]; 5.03% in test [16]; 5.84% in test [17]; 6.14% in test [18]. Also, the inhibition in test [19] came to 7.47%.
